FMDV inh = High Throughput Screening for Foot and Mouth Disease Virus Antivirals; FMDV antiviral cell-based qHTS; Potency, µM (top dose mostly 57.9 µM), for inactives: at the highest dose activity change, negative = inhibition, hits mostly inhibitors; actives 1.2% (n = 410,000); AID 1159524, 2015; calls by dose curve; tested in HEK293T cells; further: read-out not given here; nearly all actives have a fitted effect of over 45% in size
Sm TGR inh = qHTS Assay for the Inhibitors of Schistosoma Mansoni Peroxiredoxins; Schistosoma mansoni thioredoxin glutathione reductase (TGR), Q962Y6; purified TGR, DTNB reduction, TNB absorbance 405 nm; Potency, µM (titrated, usually from 114 µM), without a hit: top-dose activity change, negative = inhibition, hits mostly inhibitors; actives 3% (n = 360,000); AID 485364, 2010; further: nearly all actives have a fitted effect of over 60% in size
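TGR 20 nM + NADPH 100 uM (dispensed conc.), cpd preinc 15 min RT; start with NADPH (500 uM addition) then DTNB (15 mM addition). Kinetic TNB absorbance, 405 nm filter. Four-parameter Hill fit across titration.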
Tb PYK inh = qHTS of Trypanosoma Brucei Inhibitors; actives 0.12% (n = 410,000); TbPYK enzyme, Kinase-Glo Plus ATP luminescence, 45 min; Potency, µM (series often up to 76.8 µM), for inactives: at the top dose activity, negative = inhibition, most hits filed as inhibitors; further: nearly all actives have a fitted effect of over 50% in size
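Luminescence from Kinase-Glo Plus, added after a 45-minute room-temperature reaction, served as the end-point read-out. The enzyme and substrate were preincubated with compound before ADP (130 uM final) initiated turnover. Concentration-effect curves came from normalized qHTS data.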
RE007 growth inh = qHTS Assay for Inhibitors of the HIV-1 protein Vpr | Potency, µM (series often up to 92.2 µM), for inactives: top-dose activity change, negative = less growth, most hits filed as inhibitors | actives 0.21% (n = 360,000) | AID 651644, 2012 | S. pombe RE007 Vpr strain, BacTiter-Glo ATP luminescence, 24 h; active means well fitted falling curve with a large enough effect; inconclusive means small, poorly fitted or top-dose-only effect; inactive means no such curve, though single readings can be large or run the other way; further: nearly all actives have a fitted effect of over 50% in size
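Fission yeast strain RE007, carrying one chromosomally integrated HIV-1 vpr copy, was seeded at OD 0.01 in PMG+AL medium with 23 nL pinned compound. After 24 h at 30 °C and 99% humidity, viability was read by BacTiter-Glo luminescence.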
The depositor's hits bear a star; ? = inconclusive; . = not tested or not shown; [ ] = another dose, or the depositor's remark. Most compounds without a hit are left out; they make up all but 3.7% or so of the library. Unless noted, the call rests on the fitted dose curve; in most records, active means well fitted curve in the direction sought with a large enough effect; inconclusive means small, poorly fitted or top-dose-only effect, or another doubt; inactive means no such curve, though single readings can be large; an effect the other way counts as inactive or inconclusive. On the % scale 0 is the no-effect control and ±100 the full control effect; potency means the concentration at half of the fitted maximal effect.

SMILES	FMDV inh	Sm TGR inh	Tb PYK inh	RE007 growth inh
CCc1ccc(CNC(=O)c2ccc(CS(=O)(=O)Cc3ccccc3C)o2)cc1	?	-2.5%	-1.0%	.
COC(=O)[C@@H]1CCCN1Cc1ccc2c(c1)CN(Cc1cccn1-c1ccccn1)CCO2	-10.5%	.	.	.
Cc1ccccc1NC(=O)Cc1nc(COC(=O)c2ccc(S(C)(=O)=O)c([N+](=O)[O-])c2)cs1	?	2.82µM*	6.6%	9.0%
CC(=O)c1ccccc1C(=O)NCC1Cc2cccc(-c3cccnc3)c2O1 (configuration not stated)	-0.4%	.	.	.
CC(C)(C)c1ccc(C(=O)Nc2ccc(Cl)cc2)cc1	140.9%	-5.1%	-12.6%	9.1%
CCC(C(=O)NCc1cc(OC)ccc1OC)n1nc(C)c2sc3ccccc3c2c1=O (configuration not stated)	-34.2%	-2.0%	0.7%	.
O=C(NCCc1cn2ccccc2n1)c1cc(COc2c(F)cccc2F)on1	?	39.8µM*	3.3%	2.7%
c1csc(CNc2nc(-c3ccc4c(c3)OCO4)nc3ccccc23)c1	-11.1%	.	.	.
COc1cccc(NC(=O)CCc2nc3c(C)nn(-c4ccc(C)cc4)c3n(C)c2=O)c1	-18.8%	1.5%	0.5%	.
O=C(CNC(=O)c1ccco1)OCc1cccc(Cl)c1	-9.7%	44.7µM*	-5.1%	23.7%
COc1cccc(CN2CCNC(=O)C2CC(=O)NCC2CCOCC2)c1 (configuration not stated)	9.6%	35.5µM*	3.1%	5.4%
Cc1cc(C(=O)Nc2ccccc2-c2nc(CNC(=O)c3ccc(F)cc3F)c(C)o2)c(C)o1	-2.4%	.	.	.
O=C(COC(=O)c1ccc[nH]c1=O)Nc1ccc(S(=O)(=O)N2CCCC2)cc1	-8.5%	0.6%	-0.1%	-6.5%
C/C(=N\Nc1ccc(Cl)c(C(=O)O)c1)c1ccc2c(c1)OCO2	77.0%	?	-5.7%	-13.7%
Cc1ccc(CN2CCNC(=O)C2CC(=O)N(Cc2c(C)nn(C)c2C)C2CC2)o1 (configuration not stated)	0.0%	31.6µM*	0.6%	7.3%
Cc1c(Cl)cccc1NS(=O)(=O)c1ccc2c(c1)C1C=CCC1C(c1ccc(C(=O)O)cc1)N2 (configuration not stated)	-5.3%	20µM*	-27.5%	-13.2%
O=C(N[C@H]1CCC(=O)N(CCSc2ccc(Br)cc2)CC1)OCc1ccccc1	31.6µM*	-0.2%	0.8%	-10.6%
Cc1ccc(-c2noc(CCC(=O)NCc3ccco3)n2)cc1	23.3%	?	-2.5%	-7.2%
COc1cc(/C=N/Nc2cccc(C)c2)cc(Br)c1O	21.2%	44.7µM*	-12.1%	265.5%
O=C(Nc1ccc(Oc2ccccc2)cc1)C1CCN(c2c3c(nc4ncnn24)CCC3)CC1	8.91µM*	-5.0%	0.2%	0.2%
CCNc1nc(NCC)nc(N(C)/N=C/c2ccco2)n1	-3.8%	35.5µM*	9.6%	-12.1%
COc1ccc2c(c1)OC1=C(C(=O)CCC1)C2C1=C(O)CCCC1=O (configuration not stated)	?	17.8µM*	-15.6%	-8.2%
COc1ccc(CCNC(=O)C(=O)NCC(c2ccco2)S(=O)(=O)c2cccs2)cc1 (configuration not stated)	-5.3%	31.6µM*	-1.1%	.
CC(C)Oc1cccc(C(=O)NC(=S)Nc2cccnc2)c1	15.8%	?	3.0%	-20.1%
Clc1cccc(-c2nc(-c3ccccn3)no2)c1	?	2.4%	-22.8%	?
SMILES	FMDV inh	Sm TGR inh	Tb PYK inh	RE007 growth inh
CCSc1oc(-c2ccco2)nc1S(=O)(=O)c1ccc(F)cc1	7.1%	14.1µM*	-2.6%	1.4%
CC(=O)c1ccc(NC(=S)Nc2cccc(S(=O)(=O)Nc3c(C)n(C)n(-c4ccccc4)c3=O)c2)cc1	36.8%	14.1µM*	-14.6%	-29.5%
COc1ccccc1NC(=O)Cn1nc(-c2ccc(C)cc2)c2c(c1=O)CCCC2	-18.9%	5.1%	1.9%	.
O=c1[nH]c2ccc(Br)cc2c(-c2ccccc2)c1N1CCOCC1	-29.8%	3.3%	0.8%	5.8%
CC1=C(C(=O)O)N2C(=O)C(NC(=O)C(N)c3ccccc3)C2SC1 (configuration not stated)	6.1%	.	.	.
O=C(Nc1cccc(S(=O)(=O)NC2=NCCCCC2)c1)c1cc(-c2ccco2)nc2ccccc12	-17.1%	11.2µM*	-14.7%	-14.6%
N#C/C(=C\c1ccc(O)c(O)c1)C(=O)c1ccc(O)c(O)c1	-18.3%	-24.2%	?	0.3%[18.4 µM]
COc1ccc(-n2nc(C#N)c(Cl)cc2=O)cc1	22.4µM*	2.51µM*	3.8%	?
Cc1c(C#N)c(NC(=O)CCl)n(Cc2ccc(F)cc2)c1C	12.6µM*	4.47µM*	1.7%	-4.5%
CC(C)c1nn2c(=O)cc(COC(=O)c3ccc(NC(=O)c4cccs4)cc3)nc2s1	14.6%	1.7%	1.8%	.
CC(C)(O)C#Cc1ccc(C(=O)N2CCCC(CNS(=O)(=O)c3cccs3)C2)o1 (configuration not stated)	27.8%	11.2µM*	-11.3%	15.2%
Cc1ccc(S(=O)(=O)c2nc(-c3ccco3)oc2SCC(C)C)cc1	-5.5%	-15.2%	-1.0%	.
COc1cc(=O)n2c(c1C(=O)NCc1ccco1)CCN(Cc1ccc3nsnc3c1)CC2	-14.7%	.	.	.
COC(=O)c1ccccc1NC(=O)c1ccc(COc2cccc3ccccc23)o1	13.1%	56.2µM*	1.4%	-6.1%
Cc1nc2ccccc2c(=O)n1-c1ccccc1C(F)(F)F	.	-0.8%	6.9%	9.8%
CC(C)=CCC/C(C)=C\CC/C(C)=C\CC/C=C(\C)CC/C=C(\C)CCC=C(C)C	.	.	-1.9%	.
CCCOc1cccc(C2C(C(=O)c3ccc(C)o3)=C(O)C(=O)N2CCN2CCOCC2)c1 (configuration not stated)	13.1%	?	-8.0%	-1.6%
Cc1ccc(C(=O)OCC(=O)c2cc(C)n(CC3CCCO3)c2C)cc1 (configuration not stated)	-13.3%	.	-0.1%	13.9%
CC[n+]1c(C)sc2c3ccsc3ccc21	2.7%	10.3%	3.98µM*	1.8%
CC(=O)Nc1ccc(-c2cc(NC(C)=O)n(-c3ccccc3)n2)cc1	-0.7%	-4.9%	0.4%	10.3%

Bioassay records (PubChem)
